In PubChem BioAssay (NCATS):
Results filed as inconclusive are left out. The source made the active and inactive calls. Calls follow the shape of the dose curve; as a rule, active = well fitted curve in the direction sought with a large enough effect; inconclusive = small, poorly fitted or top-dose-only effect, or another doubt; inactive = no such curve, though single readings can be large; an effect the other way counts as inactive or inconclusive.

Tests used:
[1] = qHTS assay for measurement of the activity of small molecule inhibitors on Zika virus induced Caspase-3 activity in human iPSC derived neural progenitor cells (hNPCs) (AID 1224857); also: nearly all actives have a fitted effect of over 65% in size
How it was run: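 Human iPSC-derived neural progenitor cells pretreated 1 hr with compounds, then infected with Zika virus (2 FFU/cell) for 6 hours at 37 C. Caspase-3/7 measured by Caspase-Glo luminescence; % inhibition calculated from induction scaled to uninfected (0%) and infected (100%) wells.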

[2] = qHTS assay for measurement of the activity of small molecule inhibitors on Zika virus induced Caspase-3 activity in human astrocytoma cells (AID 1224859)
How it was run: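 SNB-19 astrocytoma cells, 250/well, pretreated 1 h with compounds, then Zika virus at 2 FFU/cell for 6 h at 37 C; Caspase-Glo 3/7 luminescence after 30 min; percent inhibition normalised to uninfected and infected controls.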

[3] = qHTS Screen of the MIPE 4.0 Collection Against Ewings Sarcoma (RDES) (AID 1259252); also: nearly all actives have a fitted effect of over 35% in size
How it was run: (§1)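 Here, cells in 5% FBS RPMI were exposed for two days (48 h) to compound dilutions added four hours after plating. ATP-based CellTiter-Glo luminescence measured viability, normalized to vehicle and no-cell blanks.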

[4] = qHTS Screen of the MIPE 4.0 Collection Against Ewings Sarcoma (TC71) (AID 1259253); also: nearly all actives have a fitted effect of over 40% in size
How it was run: as §1

[5] = qHTS Screen of the MIPE 4.0 Collection Against Ewings Sarcoma (EW8) (AID 1259255); also: nearly all actives have a fitted effect of over 35% in size
How it was run: as §1

[6] = qHTS Screen of the MIPE 4.0 Collection Against Ewings Sarcoma (TC32) (AID 1259256); also: nearly all actives have a fitted effect of over 45% in size
How it was run: as §1

[7] = Identifying Small Molecule Inhibitors of Pancreatic Cancer Stem Cells (A2780, Spheroid) (AID 1259357); conditions: Potency: A2780 spheroid viability;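 also: compound exposure lasted 48 h before the ATP luminescence read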
How it was run: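 Cytotoxicity read by CellTiter-Glo luminescence after 48 h compound exposure at 37C; percent activity scaled between DMSO-treated cells and cell-free wells. Spheroid formats used cells pre-formed 14 days in stem cell media on hydrogel.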

[8] = Identifying Small Molecule Inhibitors of Pancreatic Cancer Stem Cells (SN12C, Adherent) (AID 1259358);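 also: cell survival measured after 48 h of compound exposure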
How it was run: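 Luminescent ATP readout (CellTiter-Glo) quantifies surviving cells after a 48 h drug incubation. Normalization uses DMSO wells as no inhibition and media-only wells as full inhibition; bortezomib served as positive control.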

Measured: Potency
Potency is read from the fitted curve at half-maximal effect.

CC[C@@H]1C(=O)N(C)c2cnc(Nc3ccc(C(=O)NC4CCC(N5CCN(CC6CC6)CC5)CC4)cc3OC)nc2N1C(C)C (stereo not given in full)
inactive: [1] | [2] | [7]
active: [3] 0.105 µM | [4] 0.118 µM | [5] 0.0743 µM | [6] 0.0662 µM | [8] 1.32 µM

Cc1ccc(S(=O)(=O)Nc2cc(Cl)ccc2C(=O)Nc2nc(-c3ccccc3)cs2)cc1
active: [3] 10.5 µM | [4] 13.2 µM | [5] 16.6 µM | [6] 14.8 µM | [8] 2.64 µM
inactive: [1] | [2]

COc1cc(C(C)C)c2c(c1)S(=O)(=O)N(COc1cc(=O)n3cccc(OCCN4CCCCC4)c3n1)C2=O
inactive: [1] | [2] | [8]
active: [3] 10.5 µM | [4] 18.7 µM | [5] 26.4 µM | [6] 20.9 µM

Cc1nc2cnc3ccc(C#Cc4cccnc4)cc3c2n1-c1ccc(C(C)(C)C#N)cc1
active: [3] 0.132 µM | [4] 0.132 µM | [5] 0.118 µM | [6] 0.105 µM | [7] 1.87 µM | [8] 1.18 µM
inactive: [1] | [2]

CC(C)=CCCC(C)=CCCC(C)=CCSc1ccccc1C(=O)O
inactive: [1] | [2] | [8]
active: [3] 2.35 µM | [4] 2.35 µM | [5] 2.64 µM | [6] 1.87 µM

CC(C)c1ccc(Cn2ccc3c4c(N)nc(NC5CC5)nc4ccc32)cc1
inactive: [1] | [2]
active: [3] 9.35 µM | [4] 1.05 µM | [5] 3.32 µM | [6] 1.32 µM | [7] 14.8 µM | [8] 7.43 µM

c1ccc2c(CCNc3ccc(Nc4ccncc4)cc3)c[nH]c2c1
active: [3] 16.6 µM | [4] 14.8 µM | [5] 5.26 µM | [6] 5.26 µM | [8] 18.7 µM
inactive: [1] | [2] | [7]

CC(=O)c1c(C)c2cnc(Nc3ccc(N4CCNCC4)cn3)nc2n(C2CCCC2)c1=O
inactive: [1] | [2] | [7]
active: [3] 18.7 µM | [4] 5.26 µM | [5] 20.9 µM | [6] 14.8 µM

CC(C)c1ccccc1Cc1cc(C(=O)Nc2ccc(S(=O)(=O)c3ccccc3C(C)(C)C)cc2)c(O)c(O)c1O
active: [3] 7.43 µM | [4] 7.43 µM | [5] 8.33 µM | [6] 8.33 µM
inactive: [1] | [2] | [8]

Cn1c2cc(S(C)=O)sc2c2cnn(Cc3cccc(N)c3)c(=O)c21 (stereo not given)
not listed: [7]
inactive: all other assays above

CN1CC[C@@H](c2c(O)cc(O)c3c(=O)cc(-c4ccccc4Cl)oc23)[C@@H](O)C1
active: [3] 0.148 µM | [4] 0.0743 µM | [5] 0.118 µM | [6] 0.148 µM | [7] 0.0743 µM | [8] 0.187 µM
inactive: [1] | [2]

CC(C)(C)c1cc(NC(=O)Nc2ccc(-c3cn4c(n3)sc3cc(OCCN5CCOCC5)ccc34)cc2)no1
not listed: [7]
inactive: all other assays above

COC(=O)c1ccc2c(C(=Nc3ccc(N(C)C(=O)CN4CCN(C)CC4)cc3)c3ccccc3)c(O)[nH]c2c1
active: [3] 0.148 µM | [4] 0.743 µM | [5] 3.32 µM | [6] 1.48 µM | [8] 18.7 µM
inactive: [1] | [2]

CC1(C)OC2=C(C(=O)c3ccccc3C2=O)[C@H](NCc2ccccc2)[C@H]1O
inactive: [2]
active: [1] 18.7 µM | [3] 2.64 µM | [4] 2.64 µM | [5] 2.96 µM | [6] 3.32 µM | [7] 14.8 µM | [8] 26.4 µM

C[C@@H](Oc1cc(-n2cnc3ccc(CN4CCN(C)CC4)cc32)sc1C(N)=O)c1ccccc1C(F)(F)F
inactive: [1] | [2] | [7]
active: [3] 0.0935 µM | [4] 0.0743 µM | [5] 0.0743 µM | [6] 0.0743 µM

Cc1cnc(-c2cnc(NCCNc3ccc(C#N)cn3)nc2-c2ccc(Cl)cc2Cl)[nH]1
active: [3] 8.33 µM | [4] 11.8 µM | [5] 16.6 µM | [6] 11.8 µM
inactive: all other assays above

COc1cc(=C2C=c3ccccc3=N2)[nH]c1=Cc1[nH]c(C)cc1C
inactive: [1] | [2]
active: [3] 1.87 µM | [4] 0.469 µM | [5] 2.35 µM | [6] 1.18 µM | [7] 20.9 µM

COCCn1c2c([n+](Cc3cnccn3)c1C)C(=O)c1ccccc1C2=O
active: [1] 0.418 µM | [2] 1.32 µM | [3] 0.0021 µM | [4] 0.0166 µM | [5] 0.0047 µM | [6] 0.0053 µM | [7] 0.0132 µM | [8] 0.0264 µM

CC(C)C[C@H](NC(=O)CNC(=O)c1cc(Cl)ccc1Cl)B(O)O
inactive: [1] | [2]
active: [3] 0.264 µM | [4] 0.332 µM | [5] 0.148 µM | [6] 0.469 µM | [8] 0.132 µM

COc1c(OCCCN2CCOCC2)ccc2c3n(c(=NC(=O)c4cnc(N)nc4)nc12)CCN3
active: [3] 0.0575 µM | [5] 0.724 µM | [6] 0.457 µM
inactive: [1] | [2]

Cc1cccc(C=NNc2cc(N3CCOCC3)nc(OCCc3ccccn3)n2)c1
inactive: [1] | [2]
active: [3] 18.7 µM | [5] 16.6 µM | [6] 5.26 µM

C[C@@H](Oc1cc(-c2cnn(C3CCNCC3)c2)cnc1N)c1c(Cl)ccc(F)c1Cl
active: [3] 16.6 µM | [4] 14.8 µM | [5] 10.5 µM | [8] 18.7 µM
inactive: [1] | [2]

CS(=O)(=O)N1CCN(Cc2cc3nc(-c4cccc5[nH]ncc45)nc(N4CCOCC4)c3s2)CC1
inactive: [1] | [2]
active: [3] 1.18 µM | [4] 5.9 µM | [5] 1.66 µM | [8] 0.296 µM

NCC(=O)Nc1ccc(-n2nc(C(F)(F)F)cc2-c2ccc3c(ccc4ccccc43)c2)cc1
active: [3] 20.9 µM | [5] 18.7 µM | [6] 20.9 µM
inactive: [1] | [2]

O=C(C=Cc1cccnc1)NCCCCC1CCN(C(=O)c2ccccc2)CC1
active: [3] 0.0042 µM | [4] 0.0042 µM | [5] 0.0074 µM
not listed: [6]
inactive: all other assays above

Cn1c2ccccc2c2c3c(c4c5ccccc5n(CCC#N)c4c21)CNC3=O
inactive: [1] | [2]
active: [3] 0.935 µM | [5] 8.33 µM | [6] 4.69 µM

COc1cc2c(Oc3ccc4[nH]c(C)cc4c3F)ncnc2cc1OCCCN1CCCC1
active: [3] 23.5 µM | [5] 23.5 µM | [6] 16.6 µM | [8] 2.35 µM
inactive: [1] | [2]

Cc1c(NC(=O)OC[C@@H]2COCCN2)cn2ncnc(Nc3ccc4c(cnn4Cc4cccc(F)c4)c3)c12
inactive: [1] | [2]
active: [3] 0.166 µM | [5] 1.48 µM

O=C(Cc1ccc(-c2ccc(OCCN3CCOCC3)cc2)cn1)NCc1ccccc1
inactive: [1] | [2]
active: [3] 0.0235 µM | [5] 0.0235 µM | [6] 0.0235 µM

CC[C@@H]1C(=O)N(C)c2cnc(Nc3ccc(C(=O)NC4CCN(C)CC4)cc3OC)nc2N1C1CCCC1
inactive: [1] | [2] | [7]
active: [3] 0.0662 µM | [5] 0.0372 µM | [6] 0.0469 µM

CC[C@H](CO)Nc1nc(NCc2ccccc2)c2ncn(C(C)C)c2n1
active: [3] 16.6 µM | [4] 20.9 µM | [5] 29.6 µM | [7] 20.9 µM
inactive: [1] | [2]

O=C(O)[C@H](Cc1c[nH]c2ccccc12)N1C(=O)c2ccccc2C1=O
not listed: [4] | [7]
inactive: all other assays above

Nc1nc(-c2nn(Cc3ccccc3F)c3ncccc23)nc(N)c1N1CCOCC1
not listed: [4] | [7]
inactive: all other assays above

N#CCNC(=O)c1ccc(-c2ccnc(Nc3ccc(N4CCOCC4)cc3)n2)cc1
inactive: [1] | [2]
active: [3] 11.8 µM | [4] 4.69 µM | [5] 13.2 µM | [7] 20.9 µM
